Bioassay records as filed in PubChem.
HT1080NT lethal = kills 2HG-producing HT-1080-NT fibrosarcoma cells; HT-1080-NT fibrosarcoma viability, CellTiter-Glo ATP luminescence, 48 h; Potency, µM (titrated, usually from 46.1 µM), inactives show at the top dose activity, negative = less viability, most hits filed as cytotoxic; 360,000 compounds, 1.6% hits;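 also: NT is the 2HG producing partner of a matched IDH1 knockdown line; 0% = DMSO-treated cells and -100% = media-only wells without cells; nearly all actives have a fitted effect of over 55% in size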
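Luminescent CellTiter-Glo readout after 48 hours of compound exposure at 37 degrees C defined viability of HT-1080-NT cells. Activity was normalized to DMSO wells and cell-free media wells; concentration-response curves were fitted and assigned curve classes.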
HepG2 viability = counter-screen for TGF-b inhibitors: cytotoxicity in HepG2 cells; HepG2 CAGA-GFP viability, ATP luminescence, 18 h; Potency, µM (top dose mostly 46.1 µM), for the others: top-dose activity change, negative = cytotoxicity, usual class: cytotoxic; 410,000 compounds, 0.76% hits; AID 588856
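HepG2 CAGA-GFP cells (1000/well, DMEM with 1% FBS) received compound, then TGF-beta at 500 pg/mL final, and were incubated 18 hours at 37 degrees C. Viability was read by CellTiter-Glo luminescence. Media-only wells were set as complete cell-killing and DMSO as no toxicity.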
TGFb inhibitor = inhibitors of TGF-b signaling; HepG2 CAGA-GFP TGF-b/SMAD3 reporter, GFP fluorescence, 18 h; TGF-beta stimulated, 500 pg/mL final; Potency, µM (doses to about 46.1 µM), for the others: at the highest dose activity, negative = inhibition, actives largely listed as inhibitors; 410,000 compounds, 1.2% hits; also: % is scaled to controls: 0 for no effect and ±100 for the full control effect; nearly all actives have a fitted effect of over 65% in size
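First, reporter cells (HEPG2 CAGA-GFP) rested 2 h at 37 degrees C. Next, compounds were pinned in and TGF-beta added to 500 pg/mL final. After 18 h, GFP was imaged per cell and summed per well.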
KB-3-1 tox = KB-3-1 parental cell cytotoxicity; KB-3-1 viability, CellTiter-Glo ATP luminescence, 72 h; Potency, µM (top dose mostly 46.1 µM), most hits filed as cytotoxic; 400,000 compounds, 1.4% hits; also: % is scaled to controls: 0 for no effect and ±100 for the full control effect; nearly all actives have a fitted effect of over 60% in size
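Multi-concentration cytotoxicity screen in KB-3-1 cells grown in DMEM lacking phenol red with 10% FBS. After 72 h at 37 °C with compound, ATP-dependent luminescence was recorded.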
HT1080 IDH1KD tx = kills HT-1080 cells with IDH1 knockdown. HT-1080 IDH1 knockdown viability, ATP luminescence, 48 h. Potency, µM (series often up to 46.1 µM), for inactives: at the top dose activity, negative = toxicity, usual class: cytotoxic. 360,000 compounds, 2% hits;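 also: 0% = DMSO wells and -100% = cell-free medium wells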
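Viability of IDH1-knockdown HT-1080 fibrosarcoma cells was assessed by CellTiter-Glo after 48 h at 37 °C with titrated compound; concentration-effect curves were classified by fit quality and response size.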
KB-V1 MDR tox = KB-V1 MDR subline cytotoxicity; KB-V1 MDR cells viability, CellTiter-Glo, 72 h; 400,000 compounds, 3.4% hits; Potency, µM (titrated, usually from 46.1 µM), actives largely listed as cytotoxic; also: % is scaled to controls: 0 for no effect and ±100 for the full control effect; nearly all actives have a fitted effect of over 60% in size
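Readout: CellTiter-Glo luminescence, 10 min after addition. Cells: KB-V1 MDR subline, 72 h at 37 degrees C with compound. Analysis: corrected, normalized data fitted to concentration-effect curves.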
Starred values were filed as active, the others as inactive. A selection: hits, their analogues and other compounds. The true share with any hit is near 6.6%. Calls follow the shape of the dose curve; as a rule, active = well fitted curve in the direction sought with a large enough effect; inconclusive = small, poorly fitted or top-dose-only effect, or another doubt; inactive = no such curve, though single readings can be large; an effect the other way counts as inactive or inconclusive. Potency is read from the fitted curve at half-maximal effect.

Screening COc1ccc2c(c1)CC/C(=C/c1cc(OC)c(OC)c(OC)c1)C2=O returned HT1080NT lethal 16%, HepG2 viability 0.14µM*, TGFb inhibitor -5%, KB-3-1 tox inactive, HT1080 IDH1KD tx -7% and KB-V1 MDR tox inactive.
Screening CCN(CC)S(=O)(=O)c1ccc2[nH]cc(C(=O)NCCC3=CCCCC3)c(=O)c2c1 returned HT1080NT lethal inconclusive, HepG2 viability -44%, TGFb inhibitor inconclusive, KB-3-1 tox inconclusive, HT1080 IDH1KD tx 23µM* and KB-V1 MDR tox inactive.
Screening COc1ccc(CCN2CCC(CNC(=O)c3cnn(-c4ccccc4)c3C3CCN(C(=O)OC(C)(C)C)CC3)CC2)cc1 returned HepG2 viability -6%, TGFb inhibitor inconclusive, KB-3-1 tox 16µM* and KB-V1 MDR tox inconclusive.
CC(C)(C)OC(=O)NCCCCCNC(=O)c1[nH]cnc1C(=O)Nc1ccc(Cl)cc1 was read as HT1080NT lethal inconclusive, HepG2 viability 18µM*, TGFb inhibitor inconclusive, KB-3-1 tox inconclusive, HT1080 IDH1KD tx inconclusive and KB-V1 MDR tox inactive.
Cc1csc2nc(COC(=O)c3ccccc3NC(=O)COc3ccccc3F)cc(=O)n12 was read as HepG2 viability -20% and TGFb inhibitor inconclusive.
Screening COc1ccc(OC)c(C=C2CCc3ccccc3C2=O)c1 returned HT1080NT lethal inconclusive, HepG2 viability 3%, TGFb inhibitor -23%, KB-3-1 tox inconclusive, HT1080 IDH1KD tx inconclusive and KB-V1 MDR tox inconclusive.
For CCCCN(C)CC(O)Cn1cc(/C=C/C(=O)c2ccc(C)cc2)c2ccccc21 (centres undefined) the results were HT1080NT lethal inconclusive, HepG2 viability 13µM*, TGFb inhibitor 18µM*, KB-3-1 tox inactive, HT1080 IDH1KD tx inconclusive and KB-V1 MDR tox inactive.
`CCOC(=O)C(=C1Nc2ccccc2N1)n1c(-c2cccnc2)nc2ccccc21` gave HT1080NT lethal -19%, KB-3-1 tox inconclusive, HT1080 IDH1KD tx -10% and KB-V1 MDR tox 21µM*.
Screening Cc1ccc(C(=O)OCC(=O)Nc2ccc3c(c2)OCO3)c(O)c1 returned HT1080NT lethal 3%, HepG2 viability -1%, TGFb inhibitor -1%, KB-3-1 tox inactive, HT1080 IDH1KD tx 12% and KB-V1 MDR tox inconclusive.
For Cc1ccc(Nc2nnc(SCC(=O)NCC3CCCO3)s2)cc1C (centres undefined) the results were HT1080NT lethal -9%, HepG2 viability -19%, TGFb inhibitor -22%, KB-3-1 tox inactive, HT1080 IDH1KD tx -10% and KB-V1 MDR tox inactive.
`O=C(CSc1nnc(-c2ccccc2)n1-c1ccc(Cl)cc1)N/N=C/c1ccco1` gave HT1080NT lethal -15%, HepG2 viability -14%, TGFb inhibitor inconclusive, KB-3-1 tox inactive, HT1080 IDH1KD tx -10% and KB-V1 MDR tox 16µM*.
O=C1/C(=C\c2ccc3ccccc3c2)CCCc2ccccc21 was read as HT1080NT lethal inconclusive, HepG2 viability -17%, TGFb inhibitor 0%, KB-3-1 tox 5.2µM*, HT1080 IDH1KD tx 13µM* and KB-V1 MDR tox 7.3µM*.
Screening Cc1cc2c(cc(C(=O)OCC(=O)NCc3cccs3)n2C(C)C)o1 returned HT1080NT lethal 1µM*, HepG2 viability -13%, TGFb inhibitor inconclusive, KB-3-1 tox 9.2µM*, HT1080 IDH1KD tx inconclusive and KB-V1 MDR tox inconclusive.
For O=C1N/C(=N\N=C\c2cccs2)SC1Cc1cccc(Cl)c1 (centres undefined) the results were HT1080NT lethal inconclusive, HepG2 viability -15%, TGFb inhibitor inconclusive, KB-3-1 tox inconclusive, HT1080 IDH1KD tx inconclusive and KB-V1 MDR tox inconclusive.
`Cc1cc2nc(/C(C#N)=C/c3ccncc3)[nH]c2cc1C` gave HT1080NT lethal inconclusive, HepG2 viability -22%, TGFb inhibitor -27%, KB-3-1 tox inactive, HT1080 IDH1KD tx 23µM* and KB-V1 MDR tox inactive.
`Cc1ccccc1C(O)c1ccncc1` (centres undefined) gave HT1080NT lethal 24%, HepG2 viability 18µM*, TGFb inhibitor -3%, KB-3-1 tox inactive, HT1080 IDH1KD tx 5% and KB-V1 MDR tox inactive.
For CCC(Sc1nc2sc(C(=O)OC)c(C)c2c(=O)n1N)C(=O)N(CC)CC (centres undefined) the results were HT1080NT lethal 4%, HepG2 viability -1%, TGFb inhibitor -24%, KB-3-1 tox inactive, HT1080 IDH1KD tx 6% and KB-V1 MDR tox 3.7µM*.
Screening CCOC(=O)c1c(-c2cccs2)csc1NC(C)=O returned HT1080NT lethal -10%, HepG2 viability -21%, TGFb inhibitor 0%, KB-3-1 tox inactive, HT1080 IDH1KD tx -14% and KB-V1 MDR tox inactive.
CC(=O)c1ccc(NC(=O)COc2ccccc2-c2nc(-c3cccc(C)c3)no2)cc1 was read as HepG2 viability -15%, TGFb inhibitor -5%, KB-3-1 tox inactive and KB-V1 MDR tox inactive.
`COc1ccc(C(=O)Oc2c(CN3CCOCC3)cc(Cl)c3cccnc23)cc1` gave HT1080NT lethal 21µM*, HepG2 viability 7.9µM*, TGFb inhibitor 10µM*, KB-3-1 tox 10µM*, HT1080 IDH1KD tx inconclusive and KB-V1 MDR tox inconclusive.
`COc1ccc(Cl)cc1-c1cc(C(=O)NCc2cccc(Cl)c2)[nH]n1` gave HT1080NT lethal inconclusive, HepG2 viability -24%, TGFb inhibitor inconclusive, KB-3-1 tox inconclusive, HT1080 IDH1KD tx inconclusive and KB-V1 MDR tox inactive.
COc1ccc(C2c3c(n(C)c4ccccc34)C(=O)N2CC(=O)Nc2ccc(Cl)cc2)cc1 (centres undefined) was read as HepG2 viability -29%, TGFb inhibitor 2.5µM*, KB-3-1 tox inactive and KB-V1 MDR tox inactive.
`COc1ccc(C(OC(=O)c2c(C)noc2C)C(=O)NC2CCCC2)cc1` (centres undefined) gave HT1080NT lethal 10%, HepG2 viability -8%, TGFb inhibitor -1%, KB-3-1 tox inactive, HT1080 IDH1KD tx 0% and KB-V1 MDR tox 5.2µM*.
CCc1ccc(CNC(=O)C(=O)NCCc2ccc(OC)c(OC)c2)cc1 was read as HT1080NT lethal -2%, HepG2 viability 11%, TGFb inhibitor 8%, KB-3-1 tox inactive, HT1080 IDH1KD tx -18% and KB-V1 MDR tox inactive.
`COc1ccc(C(=O)/C=C/C(=O)N(Cc2ccc3c(c2)OCO3)C(C(=O)NC2CCCCC2)c2ccncc2)c(O)c1` (centres undefined) gave HT1080NT lethal -10%, HepG2 viability 0%, TGFb inhibitor inconclusive, KB-3-1 tox inconclusive, HT1080 IDH1KD tx inconclusive and KB-V1 MDR tox 2.1µM*.
